Results filed as inconclusive are left out. Active and inactive are the calls of the source.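 The calls were made as follows, unless noted: active = inhibition over a set limit, the all-compound mean plus 3 SD, in both replicate runs; inconclusive = over that limit in just one replicate run; inactive = at or under that limit in both runs.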

Usually viability stands for a read-out of living cells in per cent, often relative to untreated cells. What is called inhibition is the change of the read-out against control, counted positive when it falls.

Assay [1] can be described thus: reducers of endogenous Her2 protein level, primary screen, SKBR3 breast tumor cells, AlphaScreen, ATP viability (AID 461;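 active = Her2 level under about 52% in both replicate screens, with viability over 70% of control, limit read from the data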;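 as to Her2 level: lower value means less Her2 protein in the cells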;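 as to viability: percent of carrier control wells set as 100% viability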). The conditions noted are these: 18-24 h, measured here: SKBR3 viability, ATP luminescence, at 10 µM. A general note: Bead proximity is the source of the signal in Alpha formats.
Assay [2] concerns the target Receptor tyrosine-protein kinase erbB-2 (Homo sapiens) (UniProt P04626). The assay is described as above. Conditions: 18-24 h, at 10 µM, stronger effect = lower value.
A short description of assay [3]: SK-BR-3 cell growth inhibitors, pilot screen, 24 h, human (AID 572;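 active = viability at or below 10% of carrier control in both of two separate runs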;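 also: compound exposure lasted between 18 and 24 h rather than exactly 24 h; 100% = carrier-treated control wells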). The conditions noted are these: SK-BR-3 viability, CellTiter-Glo luminescence, at 10 µM, stronger effect = lower value.
Assay [4] is described as follows: HUVEC growth inhibition – cell-based, human, primary screen (AID 575;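 active = viability at or below 30% in both replicate assays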;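 also: 100% = median of untreated cell wells with 0.1% DMSO on each plate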). Conditions: HUVEC proliferation, CellTiter-Glo luminescence, 72 h; at 10 µM; stronger effect = lower value. For orientation: In ATP-based viability assays light output follows the ATP content of the culture.
Assay [5] can be described thus: growth inhibitors of H69AR lung tumor, primary screen, human, duplicate replicates (AID 580;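 active = viability at or under a set limit in both replicates, limit being median viability minus 3 SD, cut at about 48% in these data, passing the limit was not always enough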;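 also: 100% = mean luminescence of untreated wells and 0% = no signal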). Conditions: H69AR lung tumor cells viability, ATP luminescence, 72 h; at 10 µM; stronger effect = lower value.
Assay [6] is described as follows: reversal of MRP1-mediated doxorubicin resistance, pilot screen, H69AR cells, doxorubicin co-treatment (AID 601;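 active = viability loss from added drug above about 55%, and viability with drug at most 40%, in both replicates, limit read from the data, passing the limit was not always enough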). Conditions: CellTiter-Glo, 72 h, at 10 µM; for differential viability (reversal): stronger effect = higher value.
The nature of assay [7]: 384-well plate pilot, post-Golgi transport modulator project, inhibition of yeast transport mutant growth (AID 636; in the data active = inhibition above about 31%). Conditions: absorbance 615 nm, about 18 h, stronger effect = higher value.
Assay [8] in a line: growth suppression of yeast trafficking mutant, preliminary HTS, modulators of trafficking downstream of Golgi apparatus project, 1536-format plate, OD 615 nm (AID 637; in the data active = inhibition above about 30%). The conditions noted are these: yeast transport mutant growth, absorbance 615 nm, 18 h; stronger effect = higher value.
The nature of assay [9]: OD615 S. cerevisiae growth inhibition, permissive medium, pilot counter-assay, permissive growth control for S. cerevisiae lifespan shortening project (AID 705;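 active = growth inhibition above 25% in both replicates, a cutoff set 3 SD above the mean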). Conditions: OD615, 24 h, at 10 µM, stronger effect = higher value.
A short description of assay [10]: Restrictive medium S. cerevisiae growth inhibition, OD615, pilot screen of yeast lifespan reduction project, restrictive growth control (AID 706;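 active = growth inhibition above a set limit, 3 SD over mean compound inhibition, in both replicates, cut at about 43% in these data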;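 also: modified DeaD lifespan yeast strain shifted to restrictive glucose medium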). Conditions: OD615, 48 h, at 10 µM, stronger effect = higher value.
A short description of assay [11]: viability gain of MRP-1-high H69AR cells under doxorubicin, pilot screen, MRP-1 activator project, CellTiter-Glo, duplicate (AID 807;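 active = viability increase at or above a cutoff of the median across tested compounds plus 3 SD, cut at about 8.5% in these data, passing the limit was not always enough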;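 also: compound pretreatment 18-22 h then 72 h combined with doxorubicin; 0% = doxorubicin alone and 100% = vehicle without doxorubicin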). The conditions noted are these: H69AR viability with doxorubicin, CellTiter-Glo luminescence; at 10 µM; stronger effect = higher value.
The nature of assay [12]: growth suppression of beta-catenin knockout HCT116, pilot screen, human colon tumor cells (AID 823;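 active = cell viability at or below a set limit in both duplicate runs, the limit being the all-compound median minus 4 SD, cut at about 23% in these data, passing the limit was not always enough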;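 also: 0% = wells killed by 20 µM Hyamine and 100% = untreated DMSO cell wells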). The conditions noted are these: CellTiter-Glo, 60 h, at 10 µM, stronger effect = lower value.
Assay [13] is described as follows: growth suppression of PTEN-deleted HCT116, pilot screen, cell-based, HCT116 clonal line, CellTiter-Glo (AID 824;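 active = viability at or below 27.92% in each of two runs, the all-compound median minus 4 SD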;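 also: 0% = 20 µM Hyamine control and 100% = vehicle cell control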). The conditions noted are these: 60 h, at 10 µM, stronger effect = lower value.
Assay [14] in a line: inhibitors of the yeast RAM network, pilot screen, dse1pr::URA3 reporter, 5-FOA selection (AID 869).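 Also: 0% = DMSO wells with no growth and 100% = 10 µM 1-NA-PP1 with full growth; RAM network block rescues cells from 5-FOA so hits raise OD615 growth.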 Conditions: S. cerevisiae dse1pr::URA3 5-FOA growth, OD615, 2 d; at 10 µM; stronger effect = higher value; strain carries analog-sensitive mutant Cbk1 kinase.
Assay [15] is described as follows: RAM signaling pathway blockade in yeast – S. cerevisiae, Pdr1DBD-CYC8 efflux-inhibited sensitized strain, primary screen (AID 1298;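 active = RAM network inhibition above 8.4% in each of two replicates, 3 SD over the compound average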;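 also: 0% = DMSO untreated cells without growth and 100% = 10 µM 1-NA-PP1 full growth; higher means more yeast growth rescued from 5-FOA killing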). Conditions: S. cerevisiae cbk1-as DSE1-URA3 strain, 5-FOA growth OD615, 2 d; at 50 µM; stronger effect = higher value.
Where [16] appears, read: H69AR cells + 2 uM doxorubicin, measured here: viability with 2 uM doxorubicin, stronger effect = lower value.
Where [17] appears, read: H69AR cells, compound alone cytotoxicity.

Sequence of Receptor tyrosine-protein kinase erbB-2 (Homo sapiens) (P04626 whole entry, looked up): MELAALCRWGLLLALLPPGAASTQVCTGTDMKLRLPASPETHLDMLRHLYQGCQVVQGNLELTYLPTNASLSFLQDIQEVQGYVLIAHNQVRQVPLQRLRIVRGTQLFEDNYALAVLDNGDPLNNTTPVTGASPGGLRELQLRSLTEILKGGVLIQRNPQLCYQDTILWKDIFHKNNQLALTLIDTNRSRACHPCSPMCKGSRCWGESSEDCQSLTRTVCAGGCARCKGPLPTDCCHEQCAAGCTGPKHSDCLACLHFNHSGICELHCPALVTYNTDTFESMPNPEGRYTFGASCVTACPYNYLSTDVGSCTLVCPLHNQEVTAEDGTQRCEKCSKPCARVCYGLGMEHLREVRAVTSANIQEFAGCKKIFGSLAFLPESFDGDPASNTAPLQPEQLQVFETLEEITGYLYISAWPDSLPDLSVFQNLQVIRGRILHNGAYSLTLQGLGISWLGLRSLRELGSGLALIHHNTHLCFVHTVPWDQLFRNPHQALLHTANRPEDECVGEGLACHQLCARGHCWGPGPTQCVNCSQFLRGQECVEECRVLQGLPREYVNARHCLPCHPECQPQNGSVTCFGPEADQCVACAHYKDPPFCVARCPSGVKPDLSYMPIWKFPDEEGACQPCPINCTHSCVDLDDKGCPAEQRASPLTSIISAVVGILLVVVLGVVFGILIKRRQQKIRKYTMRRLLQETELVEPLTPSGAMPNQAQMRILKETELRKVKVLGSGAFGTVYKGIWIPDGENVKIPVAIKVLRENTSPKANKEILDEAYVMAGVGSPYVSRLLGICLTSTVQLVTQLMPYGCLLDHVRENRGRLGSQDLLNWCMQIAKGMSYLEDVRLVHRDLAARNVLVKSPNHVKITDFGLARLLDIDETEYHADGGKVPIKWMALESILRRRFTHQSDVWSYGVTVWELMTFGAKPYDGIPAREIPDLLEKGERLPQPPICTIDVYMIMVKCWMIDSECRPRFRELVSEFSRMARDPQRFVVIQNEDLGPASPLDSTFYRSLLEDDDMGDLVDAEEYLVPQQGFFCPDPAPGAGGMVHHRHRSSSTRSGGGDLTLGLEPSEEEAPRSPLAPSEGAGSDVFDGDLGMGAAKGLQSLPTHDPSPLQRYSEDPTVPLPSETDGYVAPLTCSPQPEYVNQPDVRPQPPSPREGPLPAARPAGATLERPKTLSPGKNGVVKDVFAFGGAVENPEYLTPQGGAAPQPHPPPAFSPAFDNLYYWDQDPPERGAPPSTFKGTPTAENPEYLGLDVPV

As for `COc1cc(C2N3CC4(C)CN2CC(C)(C3)C4)ccc1O` (stereo not given), the viability is 94% in assay [1]; 94% (inactive) in [3]; 105% (inactive) in assay [4]; 104% (inactive) in assay [5]; 92.3% in [6] (setting [16]); 104% in assay [6] (setting [17]). Also, the viability in assay [12] is 104% (inactive); in assay [13], 98% (inactive). Moreover, the Her2 level in assay [2] was 123% (inactive). In addition, the differential viability (reversal) in assay [6] (H69AR cells + 2 uM doxorubicin) was 11.5% (inactive). In addition, the values for the inhibition in assay [7], in assay [8] and in [14] were -0.51% (inactive), -2% (inactive) and 1.72% (inactive), respectively. Moreover, the growth inhibition in assay [9] was -5.33% (inactive); in assay [10] it was 1.65% (inactive). Further, the viability increase in assay [11] is 0.39% (inactive). The RAM network inhibition in assay [15] was 0.39% (inactive).

In the case of `CC1CCN(Cc2nc3c(c(=O)n(C)c(=O)n3C)n2Cc2cccc3ccccc23)CC1`, the viability in assay [1] was 84%; in assay [3], 84% (inactive); in [4] it was 98% (inactive); in assay [5], 84.9% (inactive); in [6] (setting [16]), 89.2%; in assay [6] (setting [17]), 84.9%. The values for the viability in assay [12] and in assay [13] were 87% (inactive) and 88.2% (inactive), respectively. The Her2 level in assay [2] is 86.5% (inactive). In addition, the differential viability (reversal) in assay [6] (H69AR cells + 2 uM doxorubicin) is -4.26% (inactive). The inhibition in assay [7] is -4% (inactive); in assay [8], 3.67% (inactive); in assay [14] it was 0.115% (inactive). The growth inhibition was -0.525% (inactive) in assay [9] and 0.35% (inactive) in [10]. The viability increase in assay [11] is -1.93% (inactive). The RAM network inhibition in assay [15] is 7.49% (inactive).

As to `CCOC(=O)/C=C1\CC(=O)Nc2nonc2N1`, the viability in assay [1] was 112%; in [3] it was 112% (inactive); in [4] it was 109% (inactive); in assay [5], 105% (inactive); in assay [6] (setting [16]) it was 95.7%; in assay [6] (setting [17]), 105%. Moreover, the viability was 97.5% (inactive) in assay [12] and 95.3% (inactive) in assay [13]. Besides, the Her2 level in assay [2] is 92.5% (inactive). For the same compound, the differential viability (reversal) in assay [6] (H69AR cells + 2 uM doxorubicin) is 9.69% (inactive). For the same compound, the inhibition in assay [7] is -1.73% (inactive); in [8] it was 0.97% (inactive); in assay [14], 0.615% (inactive). Moreover, the growth inhibition was 0.64% (inactive) in assay [9] and 9.22% (inactive) in assay [10]. The viability increase in [11] is -2.08% (inactive). In addition, the RAM network inhibition in [15] is 1.93% (inactive).

For `CCC(C)(NC(=O)c1ccc(=O)[nH]c1)C(=O)NC1CCCC1` (stereo not given), the viability in [1] was 102%; in [3], 102% (inactive); in [4], 107% (inactive); in assay [5] it was 94.1% (inactive); in [6] (setting [16]) it was 81.8%; in assay [6] (setting [17]), 94.1%. Besides, the viability in assay [12] was 105% (inactive); in assay [13], 97.9% (inactive). Besides, in assay [2], the Her2 level was 96.5% (inactive). Further, in assay [6] (H69AR cells + 2 uM doxorubicin), the differential viability (reversal) is 12.3% (inactive). The inhibition in [7] is -5.2% (inactive); in assay [8], -0.67% (inactive); in assay [14], 1.92% (inactive). Moreover, the growth inhibition in [9] was -11.7% (inactive); in assay [10] it was -35% (inactive). Further, the viability increase in assay [11] was 0.76% (inactive). In addition, the RAM network inhibition in assay [15] was 2.77% (inactive).

For `Cc1ccc(-n2ncc3c(N4CCCC(C)C4)ncnc32)c(C)c1` (stereo not given), the viability in assay [1] is 104%; in assay [3] it was 104% (inactive); in assay [4], 60.2% (inactive); in [5], 61.6% (inactive); in assay [6] (setting [16]), 23.4%; in assay [6] (setting [17]), 61.6%. The viability in assay [12] was 80.5% (inactive); in assay [13], 80.4% (inactive). Also, the Her2 level in assay [2] is 78.5% (inactive). The differential viability (reversal) in assay [6] (H69AR cells + 2 uM doxorubicin) was 38.2% (inactive). Besides, the inhibition in assay [7] was -5.07% (inactive); in assay [8], 8% (inactive); in [14], 0.12% (inactive). The growth inhibition in [9] is -2.59% (inactive); in assay [10], 10% (inactive). Further, the viability increase in assay [11] was -8.5% (inactive). The RAM network inhibition in [15] is 2.4% (inactive).

(Values after PubChem BioAssay.)
